Drawing on PubChem BioAssay AID2289 (National Center for Advancing Translational Sciences (NCATS), 2010), this text covers Potency for 101 compounds.

Molecules are shown by their SMILES. The whole screen tested about 340,000 compounds, of which about 3,300 (0.97%) were called active. Roughly 9% stayed inconclusive and do not appear here. Calls come from the whole dose curve; as a rule, active = well fitted inhibition curve with a large enough effect; inconclusive = small, poorly fitted or top-dose-only effect, or effect the other way; inactive = flat fitted curve, though single readings scatter. The list shows a part of the results.
Potency is the fitted concentration of half-maximal effect.

The experiment in a line: qHTS Assay for Modulators of miRNAs and/or Inhibitors of miR-21. Note: nearly all actives have a fitted effect of over 55% in size. As to conditions: HeLa miR-21-FLuc reporter, luciferase luminescence, 48 h; actives lower the signal. The method, boiled down:
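HeLa cells stably expressing CMV-driven firefly luciferase with a downstream miR-21 binding sequence, endogenously expressing miR-21, were treated with titrations (up to about 40uM final) for 48 hours at 37 degree Celsius. Luciferase luminescence was read after lysis.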
For `O=C1NN(c2ccccc2)C(=O)/C1=C/c1coc2ccccc2c1=O`, the Potency was 4.65 µM (active).
With `CC1CCCCN1Cc1c(O)ccc2c(=O)c(-c3ccc(Cl)cc3)coc12` (stereo unspecified), the Potency is 18.5 µM (active).
To `COc1ccc(-c2cc(COc3ccccc3)on2)cc1` belongs 9.27 µM (active).
`Fc1ccc(OCc2cc(-c3ccccc3)no2)cc1`: the Potency was 4.14 µM (active).
As for `CCCCNC(=O)c1nnn(-c2ccccc2)c1N`, the figure is 16.5 µM (active).
As for `CC(C)N1C(=O)S/C(=C\c2ccc(-c3ccc(Cl)c(C(=O)O)c3)o2)C1=O`, the Potency was 0.293 µM (active).
As for `CCN=C1S/C(=C\c2ccc(-c3cccc(C(=O)O)c3)o2)C(=O)N1CC`, the figure is 0.656 µM (active).
As for `C#CCN1C(=O)S/C(=C\c2ccc(-c3ccc(C(=O)O)cc3C)o2)C1=O`, the figure is 3.29 µM (active); as for `COC(=O)C(C)N1C(=O)S/C(=C\c2ccc(-c3ccc(C(=O)O)cc3C)o2)C1=O` (stereo unspecified), 6.56 µM (active); as for `COc1ccc(OC)c2c(N3CC(C)OC(C)C3)cc(C(F)(F)F)nc12` (stereo unspecified), 6.56 µM (active).
With `O=C(Nc1ccccn1)c1sc2cccc(F)c2c1Cl`, the Potency was 0.165 µM (active).
To `Brc1cc(Br)c2nc(-c3ccc(N4CCOCC4)cc3)ccc2c1` belongs 14.7 µM (active); to `N#C/C(=C\c1cccnc1)c1nc2c(s1)CCCC2`, 2.61 µM (active).
As for `CCc1ccc(NC(=O)CSc2ccccn2)cc1`, the figure is 10.4 µM (active); as for `Cc1cc(NC(=O)CCSc2ccccc2)ccc1Br`, 16.5 µM (active).
As for `CCc1ccc(NC(=O)CSc2nncn2-c2cccnc2)cc1`, the figure is 16.5 µM (active); as for `CCc1ccc(NC(=O)CSc2ccc3nc(-c4ccc(OC)cc4)cn3n2)cc1`, 0.736 µM (active); as for `Cc1ccc(NC(=O)CCSc2ccccn2)cc1`, 4.14 µM (active).
Regarding `Cc1cc(OCC(=O)N2CCCCCC2)ccc1[N+](=O)[O-]`, the Potency is 5.85 µM (active).
To `Cc1ccc(NC(=O)c2sccc2C)cc1[N+](=O)[O-]` belongs 4.14 µM (active); to `O=C(CCc1ccccc1)Nc1ccccc1[N+](=O)[O-]`, 14.7 µM (active).
Consider `O=C(NC(=S)Nc1ccccc1[N+](=O)[O-])c1ccccc1`, for which the Potency was 9.27 µM (active).
As for `O=C(Nc1ccccn1)Nc1ccccc1[N+](=O)[O-]`, the figure is 9.27 µM (active); as for `Cc1cc(NC(=O)c2ccccc2[N+](=O)[O-])ccc1Br`, 7.36 µM (active); as for `Cc1ccc(NC(=O)C2C3CCCCC32)cc1[N+](=O)[O-]` (stereo unspecified), 13.1 µM (active).
To `CC(C)COc1ccc(C(=O)Nc2ccccc2[N+](=O)[O-])cc1` belongs 8.26 µM (active).
For `Cc1ccc(NC(=O)c2ccc(C(C)(C)C)cc2)cc1[N+](=O)[O-]`, the Potency is 5.21 µM (active).
Take `CC(C)(C)c1ccc(NC(=O)c2ccccc2)c([N+](=O)[O-])c1`: the Potency is 0.736 µM (active).
As for `O=C(Nc1ccccn1)c1cc2cc([N+](=O)[O-])ccc2s1`, the figure is 0.826 µM (active); as for `CC(C)(C)c1cc(NC(=O)c2cccc([N+](=O)[O-])c2)no1`, 1.47 µM (active).
As to `CC(C)(C)c1ccc(C(=O)Nc2ccc([N+](=O)[O-])cn2)cc1`, the Potency is 0.464 µM (active).
For the compound `Clc1ccc(-c2noc(CN3CCOCC3)n2)cc1`, the Potency is 16.5 µM (active).
Regarding `Brc1ccccc1OCCOc1cccc2cccnc12`, the Potency is 11.7 µM (active).
As for `c1ccc(OCCOc2cccc3cccnc23)cc1`, the figure is 13.1 µM (active); as for `COc1cccc(OC)c1OCCCOc1cccc2cccnc12`, 7.36 µM (active); as for `O=[N+]([O-])c1ccccc1OCCCOc1cccc2cccnc12`, 5.21 µM (active).
As for `CC(C)Sc1nc(SCC(=O)O)c2c3c(sc2n1)COC(C)(C)C3`, the figure is 9.27 µM (active).
Take `COCCCNC(=O)C1CCN(C(=O)c2oc3cc4sc(N(C)C)nc4cc3c2C)CC1`: the Potency was 14.7 µM (active).
As for `Cc1ccc(C)c(NC(=S)c2ccc3ccccc3n2)c1`, the figure is 1.65 µM (active); as for `Cc1ccccc1NC(=S)c1ccc2ccccc2n1`, 7.36 µM (active); as for `N/C(=N\OC(=O)COc1ccc2ccccc2c1Br)c1ccncc1`, 16.5 µM (active).
As for `N/C(=N\OC(=O)COc1ccc2ccccc2c1Br)c1ccccn1`, the figure is 7.36 µM (active); as for `CCOC(=O)c1c(NC(=O)CN2CCN(C)CC2)sc(C(=O)Nc2ccccc2)c1C`, 18.5 µM (active); as for `COc1cc(/C=N/NS(=O)(=O)c2ccc(C)cc2)ccc1OCc1cccc(C(=O)O)c1`, 0.464 µM (active).
For `COc1cc(/C=N/NS(=O)(=O)c2ccc3ccccc3c2)ccc1OCc1ccc(C(=O)O)cc1`, the Potency was 0.414 µM (active).
As for `Cc1cc(SCC(=O)Nc2nsc(-c3ccc(C(C)(C)C)cc3)n2)nc2ccccc12`, the figure is 2.33 µM (active); as for `Cc1cccc(CCNC(=O)c2ccc3c(c2)nc2n3CCOC2)c1`, 3.29 µM (active).
As for `O=C(c1ccc(-c2ccc([N+](=O)[O-])cc2)o1)N1CCCCC1`, the figure is 1.85 µM (active); as for `Cc1ccc(C(=O)Cn2nnc3ccccc32)cc1`, 2.33 µM (active); as for `O=C(Nc1cc2c(cc1Cl)OCCCO2)c1ccco1`, 3.69 µM (active).
Turning to `CN(C)CCNC(=O)c1cc2c(s1)-c1ccccc1OC2`, the Potency is 13.1 µM (active).
As for `O=C(O)c1ccc(N/N=C/c2ccnc3ccccc23)cc1`, the Potency is 3.69 µM (active).
For `O=C(Nc1ccc(Cl)cn1)c1ccc2c(Cl)c3c(nc2c1)CCC3`, the Potency was 0.185 µM (active).
Regarding `N/C(=N\OC(=O)CCC1CCCC1)c1ccccn1`, the Potency is 3.29 µM (active).
As for `Cc1ccc2nc(Cl)c(/C=C/C(=O)c3ccco3)cc2c1`, the figure is 14.7 µM (active); as for `CC(CC(=O)c1cccs1)CC(=O)c1cccs1`, 11.7 µM (active); as for `O=C(Nc1ccc2oc(-c3ccccc3Cl)nc2c1)c1ncn[nH]1`, 0.927 µM (active).
For `COc1ccc(-n2cnc3cc(N)ccc32)cc1`, the Potency was 14.7 µM (active).
As for `Cc1nc(NC(=O)C2CCCC2)sc1Cc1ccc2c(c1)OCO2`, the figure is 9.27 µM (active); as for `CCOc1ccc(N/C=C/C(=O)c2ccc(OC)c(OC)c2)cc1`, 9.27 µM (active).
As for `CCOc1cc(CNC(=O)c2ccc(NC(=O)c3nsc4ccccc34)cc2)ccc1OC`, the figure is 0.585 µM (active); as for `CCCC(=O)N(CCN1CCOCC1)c1nc2cc(C)c(C)cc2s1`, 2.33 µM (active).
To `Fc1cccc(/C=N/Nc2ncnc3nc[nH]c23)c1` belongs 1.65 µM (active).
As for `COc1nc(-c2ccccc2)nnc1-c1ccccc1`, the Potency is 1.17 µM (active).
As for `COCCn1c(C(F)(F)F)ccc(NC(=O)c2ccccc2)c1=O`, the figure is 1.85 µM (active); as for `O=C(Nc1ccc2c(c1)CCC2)C1COc2ccccc2O1` (stereo unspecified), 1.47 µM (active); as for `CC(=O)/C=C(\C)N=Nc1c(O)[nH]c2ccccc12`, 18.5 µM (active).
Consider `Cc1cccc(S(=O)(=O)Nc2ccc(-c3nc4ccc(C)cc4s3)cc2)c1`, for which the Potency is 2.07 µM (active).
For the compound `Cc1cc(C)n2c(Br)c(CSc3nc4ccccc4s3)nc2n1`, the Potency was 4.14 µM (active).
To `O=C(CSc1nnc(-c2ccccc2Cl)o1)N1CCOCC1` belongs 3.69 µM (active).
Turning to `CC(C)c1ccc(/C=C/C(=O)N2CCOCC2)cc1`, the Potency was 2.93 µM (active).
As for `Clc1ccc(OCc2cn3ccccc3n2)c2ncccc12`, the figure is 6.56 µM (active); as for `CC1SCC(NC(=O)c2ccccc2Cl)CS1` (stereo unspecified), 13.1 µM (active).
As to `Cc1ccsc1C(=O)NN=C1CCCCCC1`, the Potency was 3.69 µM (active).
With `N#Cc1c(N2CCOCC2)nsc1-c1ccccc1`, the Potency was 13.1 µM (active).
To `CC1CC1C(=O)OCC(=O)Nc1ccc(N=Nc2ccccc2)cc1` (stereo unspecified) belongs 1.47 µM (active); to `Cc1cc(N/C=C/C(=O)c2ccccc2)ccc1Br`, 0.369 µM (active); to `Nc1cccc(C(=O)OCC(=O)c2ccccc2)c1`, 7.36 µM (active).
As for `CCOC(=O)c1ccc2c(c1)nc(-c1ccccn1)n2CC`, the figure is 1.65 µM (active); as for `Cc1cc(C)cc(N(CC(=O)Nc2ccc(-c3nc4ccc(C)cc4s3)cc2)S(C)(=O)=O)c1`, 3.29 µM (active); as for `O=C(CC1Sc2ccccc2NC1=O)c1ccc(Br)cc1` (stereo unspecified), 8.26 µM (active).
`CN(C)c1ccc(N=Nc2cccc(F)c2)cc1`: the Potency is 2.07 µM (active).
Turning to `O=C(CSc1nnc(C2CCCCC2)o1)Nc1ccccc1Cl`, the Potency was 7.36 µM (active).
For the compound `COc1ccccc1-c1cnn2c(N3CCOCC3)cc(C)nc12`, the Potency was 14.7 µM (active).
To `O=C(COc1ccccc1Cl)Nc1cccnc1` belongs 6.56 µM (active).
As for `COc1ccccc1N1CCN(/N=C\c2ccccc2)CC1`, the figure is 10.4 µM (active).
Turning to `O=S(=O)(Nc1ccc(-c2nc3cccnc3s2)cc1)c1cc(F)ccc1F`, the Potency is 16.5 µM (active).
To `CC(=O)c1ccc(NC(=O)c2cc(Cl)sc2Cl)cc1` belongs 1.47 µM (active); to `Cc1cc2sc3nc(=O)n(-c4ccccc4)c(=O)n3c2cc1C`, 4.14 µM (active).
With `O=S(=O)(Cc1cc(-c2ccc(Cl)cc2)no1)c1ccccc1`, the Potency was 4.65 µM (active).
Regarding `O=C(N/N=C/c1ccccc1F)NC1CCCCC1`, the Potency is 10.4 µM (active).
`CC(=O)Nc1ccc(/C=N/Nc2nc3ccccc3s2)cc1`: the Potency is 0.185 µM (active).
Regarding `CC(C)(C)C(=O)Nc1ccc(-c2nc3ccc(NC(=O)C(C)(C)C)cc3[nH]2)cc1`, the Potency was 0.414 µM (active).
In the case of `Cc1ccsc1C(=O)NNC(=O)C1C2C=CC(C2)C1C(=O)O` (stereo unspecified), the Potency was 0.826 µM (active).
Turning to `CNc1nc(-c2ccc3c(c2)CCN3C(=O)c2ccccc2C)cs1`, the Potency was 4.65 µM (active).
As for `Cc1ccc(N/C=C2/Sc3ccccc3NC2=O)cc1`, the figure is 4.14 µM (active).
As for `O=C(NC1CCCCC1)c1cc(-c2ccc(O)cc2)on1`, the figure is 2.93 µM (active); as for `Cc1ccc2cc(CCNC(=O)c3ccco3)c(=O)[nH]c2c1C`, 0.826 µM (active); as for `COCCNc1oc(/C=C/c2ccccc2)nc1C#N`, 2.07 µM (active).
Take `CCOC(=O)c1sc(=N)n(-c2ccc(OC)cc2)c1C`: the Potency is 7.36 µM (active).
In the case of `COCC1CCN(C(=O)c2cc(COc3cc(C)c(Cl)c(C)c3)on2)C1` (stereo unspecified), the Potency is 13.1 µM (active).
